Screen size: about 5,500 compounds; about 2,000 (36%) were called active. Inconclusive results (about 18%) are left out. No stated cut-off is given here; in the data, active means normalized growth mostly below about 0.91 (no sharp cut-off); inconclusive means no clear call, values can overlap the other calls; inactive means mostly above about 0.92. The list shows a part of the results.
Test: chemical genetic growth profiling, strain panel (AID 1159580);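 further: tested at 20 µM; growth read once vehicle control cultures reached saturation at 30 °C; 1 = growth at the plate median or of vehicle wells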
Conditions: growth OD

Measured: normalized growth

C/C1=C\CC(C)(C)/C=C/CC2(C)OC2CC1 (stereo unspecified)
inactive: S. cerevisiae deletion strains, locus YBR021W, strain FUR4, stronger effect = lower value 1.02 | S. cerevisiae deletion strains, locus YBR229C, strain ROT2, stronger effect = lower value 1.01 | S. cerevisiae deletion strains, locus YCL029C, strain bik1, stronger effect = lower value 0.999 | S. cerevisiae deletion strains, locus YDL035C, strain GPR1, stronger effect = lower value 0.998 | S. cerevisiae deletion strains, locus YDL074C, strain BRE1, stronger effect = lower value 1.01 | S. cerevisiae deletion strains, locus YDL101C, strain DUN1, stronger effect = lower value 1.03 | S. cerevisiae deletion strains, locus YDL185W, strain tfp1, stronger effect = lower value 1.01 | S. cerevisiae deletion strains, locus YDL192W, strain arf1, stronger effect = lower value 1.01 | S. cerevisiae deletion strains, locus YDR101C, strain arx1, stronger effect = lower value 0.968 | S. cerevisiae deletion strains, locus YDR150W, strain NUM1, stronger effect = lower value 1.01 | S. cerevisiae deletion strains, locus YDR162C, strain NBP2, stronger effect = lower value 1 | S. cerevisiae deletion strains, locus YDR318W, strain mcm21, stronger effect = lower value 0.997 | S. cerevisiae deletion strains, locus YDR388W, stronger effect = lower value 1.01 | S. cerevisiae deletion strains, locus YDR502C, strain sam2, stronger effect = lower value 1.03 | S. cerevisiae deletion strains, locus YEL061C, strain CIN8, stronger effect = lower value 1.01 | S. cerevisiae deletion strains, locus YER110C, stronger effect = lower value 1.02 | S. cerevisiae deletion strains, locus YER155C, strain BEM2, stronger effect = lower value 1 | S. cerevisiae deletion strains, locus YER167W, strain BCK2, stronger effect = lower value 1 | S. cerevisiae deletion strains, locus YGL078C, strain dbp3, stronger effect = lower value 1.01 | S. cerevisiae deletion strains, locus YGL086W, strain mad1, stronger effect = lower value 1.01 | S. cerevisiae deletion strains, locus YGL248W, strain PDE1, stronger effect = lower value 1.04 | S. cerevisiae deletion strains, locus YGR135W, strain pre9, stronger effect = lower value 1.05 | S. cerevisiae deletion strains, locus YGR252W, strain gcn5, stronger effect = lower value 1.05 | S. cerevisiae deletion strains, locus YHR030C, strain SLT2, stronger effect = lower value 1 | S. cerevisiae deletion strains, locus YHR079C, strain IRE1 (second series), stronger effect = lower value 1.01 | S. cerevisiae deletion strains, locus YHR094C, strain hxt1, stronger effect = lower value 1.02 | S. cerevisiae deletion strains, locus YHR129C, strain ARP1, stronger effect = lower value 1.01 | S. cerevisiae deletion strains, locus YHR200W, strain rpn10, stronger effect = lower value 1.01 | S. cerevisiae deletion strains, locus YIL066C, strain RNR3, stronger effect = lower value 1.01 | S. cerevisiae deletion strains, locus YIL073C, strain SPO22, stronger effect = lower value 1.04 | S. cerevisiae deletion strains, locus YIL125W, strain kgd1, stronger effect = lower value 1.01 | S. cerevisiae deletion strains, locus YIR030C, strain dcg1, stronger effect = lower value 0.999 | S. cerevisiae deletion strains, locus YJL095W, strain BCK1, stronger effect = lower value 1.08 | S. cerevisiae deletion strains, locus YJL134W, strain LCB3, stronger effect = lower value 1 | S. cerevisiae deletion strains, locus YJL168C, strain set2, stronger effect = lower value 1.02 | S. cerevisiae deletion strains, locus YJL187C, strain SWE1 (second series), stronger effect = lower value 1.03 | S. cerevisiae deletion strains, locus YJR043C, strain POL32, stronger effect = lower value 0.99 | S. cerevisiae deletion strains, locus YJR075W, strain HOC1, stronger effect = lower value 1.01 | S. cerevisiae deletion strains, locus YKL009W, strain mrt4, stronger effect = lower value 1.01 | S. cerevisiae deletion strains, locus YKL068W, stronger effect = lower value 1 | S. cerevisiae deletion strains, locus YKL085W, strain MDH1 (second series), stronger effect = lower value 1.01 | S. cerevisiae deletion strains, locus YKL085W, strain MDH1, stronger effect = lower value 1.01 | S. cerevisiae deletion strains, locus YKR001C, strain vps1, stronger effect = lower value 0.998 | S. cerevisiae deletion strains, locus YLR039C, strain RIC1, stronger effect = lower value 1.04 | S. cerevisiae deletion strains, locus YLR058C, strain SHM2, stronger effect = lower value 1.01 | S. cerevisiae deletion strains, locus YLR102C, strain apc9, stronger effect = lower value 1.01 | S. cerevisiae deletion strains, locus YLR262C, strain YPT6, stronger effect = lower value 1.07 | S. cerevisiae deletion strains, locus YLR268W, strain sec22, stronger effect = lower value 0.99 | S. cerevisiae deletion strains, locus YLR342W, strain FKS1 (second series), stronger effect = lower value 1.02 | S. cerevisiae deletion strains, locus YLR371W, strain rom2, stronger effect = lower value 0.984 | S. cerevisiae deletion strains, locus YLR418C, strain cdc73, stronger effect = lower value 1.08 | S. cerevisiae deletion strains, locus YML016C, strain PPZ1, stronger effect = lower value 1 | S. cerevisiae deletion strains, locus YML032C, strain rad52, stronger effect = lower value 1 | S. cerevisiae deletion strains, locus YML124C, strain tub3, stronger effect = lower value 1 | S. cerevisiae deletion strains, locus YMR078C, strain ctf18, stronger effect = lower value 1.01 | S. cerevisiae deletion strains, locus YMR223W, strain ubp8, stronger effect = lower value 1.01 | S. cerevisiae deletion strains, locus YMR263W, strain SAP30, stronger effect = lower value 1.02 | S. cerevisiae deletion strains, locus YMR307W, strain GAS1, stronger effect = lower value 0.978 | S. cerevisiae deletion strains, locus YNL067W, strain RPL9B, stronger effect = lower value 1.02 | S. cerevisiae deletion strains, locus YNL153C, strain GIM3, stronger effect = lower value 1.03 | S. cerevisiae deletion strains, locus YNL233W, strain BNI4, stronger effect = lower value 1.03 | S. cerevisiae deletion strains, locus YNL250W, strain rad50, stronger effect = lower value 1.01 | S. cerevisiae deletion strains, locus YNL271C, strain bni1, stronger effect = lower value 1.01 | S. cerevisiae deletion strains, locus YNL298W, strain CLA4, stronger effect = lower value 0.995 | S. cerevisiae deletion strains, locus YNL307C, strain MCK1, stronger effect = lower value 1.03 | S. cerevisiae deletion strains, locus YNR052C, strain pop2, stronger effect = lower value 1.01 | S. cerevisiae deletion strains, locus YOL006C, strain TOP1, stronger effect = lower value 1 | S. cerevisiae deletion strains, locus YOL012C, strain htz1 1.6 | S. cerevisiae deletion strains, locus YOL147C, strain pex11, stronger effect = lower value 1.01 | S. cerevisiae deletion strains, locus YOR061W, strain CKA2, stronger effect = lower value 0.994 | S. cerevisiae deletion strains, locus YOR069W, strain VPS5, stronger effect = lower value 1.01 | S. cerevisiae deletion strains, locus YOR136W, strain idh2, stronger effect = lower value 1 | S. cerevisiae deletion strains, locus YOR144C, strain elg1, stronger effect = lower value 1 | S. cerevisiae deletion strains, locus YOR184W, strain ser1, stronger effect = lower value 0.986 | S. cerevisiae deletion strains, locus YOR316C, strain cot1, stronger effect = lower value 1 | S. cerevisiae deletion strains, locus YPR119W, strain clb2, stronger effect = lower value 1.02 | S. cerevisiae deletion strains, locus YPR141C, strain kar3, stronger effect = lower value 1.01 | S. cerevisiae deletion strains, locus YPR163C, strain tif3, stronger effect = lower value 1.02 | S. cerevisiae deletion strains, locus YPR167C, strain met16, stronger effect = lower value 1.02 | S. cerevisiae deletion strains, strain wtn01, stronger effect = lower value 0.974 | S. cerevisiae strains, strain wild type, stronger effect = lower value 1.01
